Measurements published in ChEMBL document CHEMBL2218924, “A broad activity screen in support of a chemogenomic map for kinase signalling research and drug discovery” (Biochem J, 2013).

Legend:
[1] = biological target: T1, Serine/threonine-protein kinase 17A (Homo sapiens) (UniProt Q9UEE5); conditions: at 10 µM
T1 sequence (whole entry): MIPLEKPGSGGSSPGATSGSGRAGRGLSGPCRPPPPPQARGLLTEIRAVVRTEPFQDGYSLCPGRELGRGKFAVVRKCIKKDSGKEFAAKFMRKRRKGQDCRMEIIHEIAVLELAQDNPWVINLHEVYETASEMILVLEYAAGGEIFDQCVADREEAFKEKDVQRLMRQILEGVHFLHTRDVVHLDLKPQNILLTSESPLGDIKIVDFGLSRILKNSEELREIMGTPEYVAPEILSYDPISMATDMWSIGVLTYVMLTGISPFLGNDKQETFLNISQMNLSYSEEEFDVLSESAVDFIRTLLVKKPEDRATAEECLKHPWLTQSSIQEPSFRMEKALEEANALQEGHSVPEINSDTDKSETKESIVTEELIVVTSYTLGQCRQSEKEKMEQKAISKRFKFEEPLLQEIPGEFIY

[2] = biological target: T2, Dual specificity tyrosine-phosphorylation-regulated kinase 2 (Homo sapiens) (UniProt Q92630); conditions: at 1 µM
T2 sequence (whole entry): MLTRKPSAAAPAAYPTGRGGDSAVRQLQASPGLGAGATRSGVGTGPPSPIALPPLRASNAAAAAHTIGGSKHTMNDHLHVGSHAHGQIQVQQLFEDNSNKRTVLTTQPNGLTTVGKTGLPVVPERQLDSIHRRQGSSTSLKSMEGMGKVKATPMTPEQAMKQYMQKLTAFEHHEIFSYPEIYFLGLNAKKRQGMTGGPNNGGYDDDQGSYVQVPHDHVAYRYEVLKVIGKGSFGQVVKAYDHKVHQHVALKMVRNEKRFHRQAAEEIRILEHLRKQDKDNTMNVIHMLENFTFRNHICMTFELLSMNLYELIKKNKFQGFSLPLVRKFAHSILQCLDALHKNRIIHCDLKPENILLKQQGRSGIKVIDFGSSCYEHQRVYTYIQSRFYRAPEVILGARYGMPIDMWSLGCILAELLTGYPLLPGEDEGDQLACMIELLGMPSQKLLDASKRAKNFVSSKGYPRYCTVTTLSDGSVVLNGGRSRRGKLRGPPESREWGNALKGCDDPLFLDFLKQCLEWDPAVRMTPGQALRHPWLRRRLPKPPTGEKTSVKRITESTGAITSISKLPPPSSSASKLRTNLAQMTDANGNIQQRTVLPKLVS

[3] = biological target: T2, Dual specificity tyrosine-phosphorylation-regulated kinase 2 (Homo sapiens); conditions: at 10 µM
[4] = biological target: Epidermal growth factor receptor (Homo sapiens) (UniProt P00533); conditions: at 1 µM
[5] = biological target: Epidermal growth factor receptor (Homo sapiens) (UniProt P00533); conditions: at 10 µM
[6] = biological target: T3, Ephrin type-A receptor 1 (Homo sapiens) (UniProt P21709); conditions: at 1 µM
T3 sequence (whole entry): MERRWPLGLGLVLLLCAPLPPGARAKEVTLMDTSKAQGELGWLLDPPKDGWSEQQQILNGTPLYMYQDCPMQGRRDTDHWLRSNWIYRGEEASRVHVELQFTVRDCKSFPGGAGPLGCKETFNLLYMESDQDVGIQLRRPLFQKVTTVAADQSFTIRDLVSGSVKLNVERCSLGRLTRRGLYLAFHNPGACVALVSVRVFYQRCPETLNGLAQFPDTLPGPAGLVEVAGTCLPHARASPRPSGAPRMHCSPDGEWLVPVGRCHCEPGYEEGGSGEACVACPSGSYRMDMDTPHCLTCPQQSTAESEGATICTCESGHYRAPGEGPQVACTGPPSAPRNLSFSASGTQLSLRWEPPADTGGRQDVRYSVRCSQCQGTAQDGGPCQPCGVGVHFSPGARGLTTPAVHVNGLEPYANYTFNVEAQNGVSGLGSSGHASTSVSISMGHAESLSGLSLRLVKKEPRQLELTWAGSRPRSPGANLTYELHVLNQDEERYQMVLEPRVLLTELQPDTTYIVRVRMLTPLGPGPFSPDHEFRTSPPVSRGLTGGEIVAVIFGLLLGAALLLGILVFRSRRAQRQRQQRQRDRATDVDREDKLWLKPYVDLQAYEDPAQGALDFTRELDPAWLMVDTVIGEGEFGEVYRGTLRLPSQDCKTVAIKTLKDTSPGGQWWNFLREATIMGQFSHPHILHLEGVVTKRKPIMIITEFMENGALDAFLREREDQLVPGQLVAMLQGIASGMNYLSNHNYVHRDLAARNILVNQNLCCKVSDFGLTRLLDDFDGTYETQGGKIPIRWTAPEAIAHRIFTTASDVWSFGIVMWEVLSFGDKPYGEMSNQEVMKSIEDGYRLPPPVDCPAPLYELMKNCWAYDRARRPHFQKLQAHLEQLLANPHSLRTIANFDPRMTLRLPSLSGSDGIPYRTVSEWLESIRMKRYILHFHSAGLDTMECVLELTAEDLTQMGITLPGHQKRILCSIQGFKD

[7] = biological target: T3, Ephrin type-A receptor 1 (Homo sapiens); conditions: at 10 µM
[8] = biological target: Ephrin type-A receptor 2 (Homo sapiens) (UniProt P29317); conditions: at 1 µM
[9] = biological target: Ephrin type-A receptor 2 (Homo sapiens) (UniProt P29317); conditions: at 10 µM
[10] = biological target: T4, Ephrin type-A receptor 3 (Homo sapiens) (UniProt P29320); conditions: at 1 µM
T4 sequence (whole entry): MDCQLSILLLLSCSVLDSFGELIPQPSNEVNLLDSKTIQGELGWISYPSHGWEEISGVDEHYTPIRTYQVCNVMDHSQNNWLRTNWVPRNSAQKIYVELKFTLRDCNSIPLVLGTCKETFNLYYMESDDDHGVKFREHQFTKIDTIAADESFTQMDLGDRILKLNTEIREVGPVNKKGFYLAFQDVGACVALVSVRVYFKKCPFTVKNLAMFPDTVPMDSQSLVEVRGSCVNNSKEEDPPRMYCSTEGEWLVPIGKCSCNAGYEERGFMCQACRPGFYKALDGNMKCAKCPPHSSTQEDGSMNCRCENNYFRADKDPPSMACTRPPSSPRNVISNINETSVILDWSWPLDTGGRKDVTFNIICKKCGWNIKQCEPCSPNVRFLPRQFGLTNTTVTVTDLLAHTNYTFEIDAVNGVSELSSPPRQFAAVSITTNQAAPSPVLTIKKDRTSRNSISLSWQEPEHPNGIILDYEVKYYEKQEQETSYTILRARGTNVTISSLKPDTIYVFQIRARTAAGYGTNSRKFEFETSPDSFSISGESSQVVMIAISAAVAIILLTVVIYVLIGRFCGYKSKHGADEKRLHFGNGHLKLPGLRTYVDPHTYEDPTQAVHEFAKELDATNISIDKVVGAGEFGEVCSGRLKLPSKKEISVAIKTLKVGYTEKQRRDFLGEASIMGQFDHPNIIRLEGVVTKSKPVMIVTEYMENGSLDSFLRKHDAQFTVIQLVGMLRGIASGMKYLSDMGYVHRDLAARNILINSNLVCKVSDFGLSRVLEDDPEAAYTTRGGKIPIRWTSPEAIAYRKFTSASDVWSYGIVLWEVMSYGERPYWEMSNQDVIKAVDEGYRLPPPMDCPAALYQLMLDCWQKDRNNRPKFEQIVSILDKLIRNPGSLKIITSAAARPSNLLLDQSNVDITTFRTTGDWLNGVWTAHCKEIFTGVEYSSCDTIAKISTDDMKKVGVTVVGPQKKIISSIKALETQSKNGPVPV

[11] = biological target: T4, Ephrin type-A receptor 3 (Homo sapiens); conditions: at 10 µM
[12] = biological target: Ephrin type-A receptor 4 (Homo sapiens) (UniProt P54764); conditions: at 1 µM
[13] = biological target: Ephrin type-A receptor 4 (Homo sapiens) (UniProt P54764); conditions: at 10 µM
[14] = biological target: Ephrin type-A receptor 5 (Homo sapiens) (UniProt P54756); conditions: at 1 µM
[15] = biological target: Ephrin type-A receptor 5 (Homo sapiens) (UniProt P54756); conditions: at 10 µM
[16] = biological target: Ephrin type-A receptor 7 (Homo sapiens) (UniProt Q15375); conditions: at 1 µM
[17] = biological target: Ephrin type-A receptor 7 (Homo sapiens) (UniProt Q15375); conditions: at 10 µM
[18] = biological target: T5, Ephrin type-A receptor 8 (Homo sapiens) (UniProt P29322); conditions: at 1 µM
T5 sequence (whole entry): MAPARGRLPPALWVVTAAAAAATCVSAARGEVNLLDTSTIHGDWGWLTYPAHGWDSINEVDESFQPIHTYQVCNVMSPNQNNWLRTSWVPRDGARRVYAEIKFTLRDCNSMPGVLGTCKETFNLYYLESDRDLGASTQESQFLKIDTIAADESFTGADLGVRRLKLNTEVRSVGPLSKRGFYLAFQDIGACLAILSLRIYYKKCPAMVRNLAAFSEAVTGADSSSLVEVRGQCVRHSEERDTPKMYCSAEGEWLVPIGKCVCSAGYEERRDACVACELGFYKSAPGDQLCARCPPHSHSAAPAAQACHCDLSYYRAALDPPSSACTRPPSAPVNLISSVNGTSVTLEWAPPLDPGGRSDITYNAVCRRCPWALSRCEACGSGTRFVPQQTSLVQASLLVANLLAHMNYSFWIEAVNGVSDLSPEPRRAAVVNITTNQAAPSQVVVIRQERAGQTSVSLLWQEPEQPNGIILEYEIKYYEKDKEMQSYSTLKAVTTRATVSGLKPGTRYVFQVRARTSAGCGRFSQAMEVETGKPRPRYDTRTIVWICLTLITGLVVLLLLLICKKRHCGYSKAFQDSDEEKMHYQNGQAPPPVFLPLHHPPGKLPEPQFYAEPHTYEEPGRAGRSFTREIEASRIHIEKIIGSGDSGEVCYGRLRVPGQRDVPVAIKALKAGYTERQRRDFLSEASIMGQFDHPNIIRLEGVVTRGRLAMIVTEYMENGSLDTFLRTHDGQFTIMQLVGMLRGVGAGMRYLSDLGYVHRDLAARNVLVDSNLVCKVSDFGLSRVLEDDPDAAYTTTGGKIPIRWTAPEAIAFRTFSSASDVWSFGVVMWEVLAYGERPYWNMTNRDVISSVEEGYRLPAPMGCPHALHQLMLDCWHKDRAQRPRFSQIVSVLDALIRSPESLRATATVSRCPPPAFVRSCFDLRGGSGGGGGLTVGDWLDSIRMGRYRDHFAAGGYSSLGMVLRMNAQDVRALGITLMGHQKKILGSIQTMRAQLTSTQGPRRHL

[19] = biological target: T5, Ephrin type-A receptor 8 (Homo sapiens); conditions: at 10 µM
[20] = biological target: T6, Ephrin type-B receptor 1 (Homo sapiens) (UniProt P54762); conditions: at 1 µM
T6 sequence (whole entry): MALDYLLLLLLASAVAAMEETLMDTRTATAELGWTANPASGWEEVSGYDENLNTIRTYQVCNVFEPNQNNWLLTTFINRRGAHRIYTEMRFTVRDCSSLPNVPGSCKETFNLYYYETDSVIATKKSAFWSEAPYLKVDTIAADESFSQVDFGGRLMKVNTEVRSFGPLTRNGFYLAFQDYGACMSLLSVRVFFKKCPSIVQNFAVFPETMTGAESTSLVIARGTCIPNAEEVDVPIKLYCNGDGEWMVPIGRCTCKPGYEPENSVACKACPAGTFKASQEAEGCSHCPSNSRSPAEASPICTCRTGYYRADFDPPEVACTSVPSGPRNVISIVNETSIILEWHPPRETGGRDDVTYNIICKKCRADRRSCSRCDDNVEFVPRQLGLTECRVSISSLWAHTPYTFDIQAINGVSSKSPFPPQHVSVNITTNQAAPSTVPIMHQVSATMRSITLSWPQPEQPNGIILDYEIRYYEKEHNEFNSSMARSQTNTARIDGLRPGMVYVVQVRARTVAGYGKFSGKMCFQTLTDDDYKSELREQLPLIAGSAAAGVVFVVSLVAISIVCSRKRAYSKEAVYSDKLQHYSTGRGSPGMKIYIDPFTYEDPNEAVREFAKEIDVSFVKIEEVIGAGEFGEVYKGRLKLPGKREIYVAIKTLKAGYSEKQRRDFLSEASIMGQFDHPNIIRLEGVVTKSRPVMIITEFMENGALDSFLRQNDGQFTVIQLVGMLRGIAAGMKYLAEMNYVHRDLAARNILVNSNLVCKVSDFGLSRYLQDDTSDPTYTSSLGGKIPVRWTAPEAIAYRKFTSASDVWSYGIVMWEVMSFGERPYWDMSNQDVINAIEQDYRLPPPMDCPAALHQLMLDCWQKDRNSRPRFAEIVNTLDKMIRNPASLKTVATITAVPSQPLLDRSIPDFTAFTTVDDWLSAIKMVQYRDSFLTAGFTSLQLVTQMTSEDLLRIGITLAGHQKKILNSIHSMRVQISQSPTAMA

Sequence of Ephrin type-A receptor 5 (Homo sapiens) (P54756 whole entry): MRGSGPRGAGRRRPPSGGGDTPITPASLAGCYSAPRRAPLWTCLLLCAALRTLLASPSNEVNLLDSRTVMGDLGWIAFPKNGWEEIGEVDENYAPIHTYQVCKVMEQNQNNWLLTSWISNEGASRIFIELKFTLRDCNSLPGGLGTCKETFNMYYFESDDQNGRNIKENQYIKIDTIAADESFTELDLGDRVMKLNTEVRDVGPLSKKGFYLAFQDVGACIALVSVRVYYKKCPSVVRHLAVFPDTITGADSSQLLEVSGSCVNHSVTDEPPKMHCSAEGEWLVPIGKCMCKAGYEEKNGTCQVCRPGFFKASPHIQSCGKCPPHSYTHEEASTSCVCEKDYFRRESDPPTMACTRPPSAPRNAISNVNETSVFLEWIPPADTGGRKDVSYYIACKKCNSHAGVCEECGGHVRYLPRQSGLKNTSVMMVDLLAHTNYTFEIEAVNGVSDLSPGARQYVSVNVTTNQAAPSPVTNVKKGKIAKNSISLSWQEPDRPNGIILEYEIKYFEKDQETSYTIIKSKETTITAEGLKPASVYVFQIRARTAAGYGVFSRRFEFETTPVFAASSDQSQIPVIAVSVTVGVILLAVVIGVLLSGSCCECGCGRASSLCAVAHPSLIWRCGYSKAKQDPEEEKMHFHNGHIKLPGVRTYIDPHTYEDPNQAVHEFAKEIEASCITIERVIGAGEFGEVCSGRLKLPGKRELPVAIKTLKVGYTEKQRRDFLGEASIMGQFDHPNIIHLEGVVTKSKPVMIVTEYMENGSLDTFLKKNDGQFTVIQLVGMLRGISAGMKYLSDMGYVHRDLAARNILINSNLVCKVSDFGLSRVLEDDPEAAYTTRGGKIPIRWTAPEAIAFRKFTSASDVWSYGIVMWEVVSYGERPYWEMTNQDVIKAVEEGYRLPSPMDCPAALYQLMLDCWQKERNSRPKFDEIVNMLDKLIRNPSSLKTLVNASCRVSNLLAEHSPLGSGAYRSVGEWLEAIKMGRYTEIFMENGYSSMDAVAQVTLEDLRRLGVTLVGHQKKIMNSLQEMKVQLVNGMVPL
Sequence of Ephrin type-A receptor 4 (Homo sapiens) (P54764 whole entry): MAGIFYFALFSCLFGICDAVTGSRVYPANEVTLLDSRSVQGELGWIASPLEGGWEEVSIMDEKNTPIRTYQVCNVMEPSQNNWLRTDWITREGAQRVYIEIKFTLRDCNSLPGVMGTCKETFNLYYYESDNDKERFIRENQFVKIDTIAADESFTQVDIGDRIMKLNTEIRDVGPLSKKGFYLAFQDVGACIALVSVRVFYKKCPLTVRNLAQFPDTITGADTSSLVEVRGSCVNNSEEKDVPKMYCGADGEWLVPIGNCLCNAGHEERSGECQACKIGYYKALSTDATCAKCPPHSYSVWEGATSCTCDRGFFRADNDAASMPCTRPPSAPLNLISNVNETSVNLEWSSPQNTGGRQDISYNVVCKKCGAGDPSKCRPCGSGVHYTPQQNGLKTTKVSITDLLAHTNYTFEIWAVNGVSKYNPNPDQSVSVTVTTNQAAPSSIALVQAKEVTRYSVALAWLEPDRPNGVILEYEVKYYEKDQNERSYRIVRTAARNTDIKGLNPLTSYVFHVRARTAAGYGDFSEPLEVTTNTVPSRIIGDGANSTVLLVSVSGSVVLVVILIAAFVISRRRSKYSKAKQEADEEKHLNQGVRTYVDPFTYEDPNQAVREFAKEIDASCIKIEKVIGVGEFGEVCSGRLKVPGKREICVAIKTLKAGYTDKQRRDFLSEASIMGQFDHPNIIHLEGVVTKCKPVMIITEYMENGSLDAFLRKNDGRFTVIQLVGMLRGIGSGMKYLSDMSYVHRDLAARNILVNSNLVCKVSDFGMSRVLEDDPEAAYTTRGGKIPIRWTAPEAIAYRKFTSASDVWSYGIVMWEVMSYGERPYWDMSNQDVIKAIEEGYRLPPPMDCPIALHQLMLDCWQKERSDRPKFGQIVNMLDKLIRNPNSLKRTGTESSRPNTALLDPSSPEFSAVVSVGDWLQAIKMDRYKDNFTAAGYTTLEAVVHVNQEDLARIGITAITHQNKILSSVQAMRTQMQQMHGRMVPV
Sequence of Epidermal growth factor receptor (Homo sapiens) (P00533 whole entry): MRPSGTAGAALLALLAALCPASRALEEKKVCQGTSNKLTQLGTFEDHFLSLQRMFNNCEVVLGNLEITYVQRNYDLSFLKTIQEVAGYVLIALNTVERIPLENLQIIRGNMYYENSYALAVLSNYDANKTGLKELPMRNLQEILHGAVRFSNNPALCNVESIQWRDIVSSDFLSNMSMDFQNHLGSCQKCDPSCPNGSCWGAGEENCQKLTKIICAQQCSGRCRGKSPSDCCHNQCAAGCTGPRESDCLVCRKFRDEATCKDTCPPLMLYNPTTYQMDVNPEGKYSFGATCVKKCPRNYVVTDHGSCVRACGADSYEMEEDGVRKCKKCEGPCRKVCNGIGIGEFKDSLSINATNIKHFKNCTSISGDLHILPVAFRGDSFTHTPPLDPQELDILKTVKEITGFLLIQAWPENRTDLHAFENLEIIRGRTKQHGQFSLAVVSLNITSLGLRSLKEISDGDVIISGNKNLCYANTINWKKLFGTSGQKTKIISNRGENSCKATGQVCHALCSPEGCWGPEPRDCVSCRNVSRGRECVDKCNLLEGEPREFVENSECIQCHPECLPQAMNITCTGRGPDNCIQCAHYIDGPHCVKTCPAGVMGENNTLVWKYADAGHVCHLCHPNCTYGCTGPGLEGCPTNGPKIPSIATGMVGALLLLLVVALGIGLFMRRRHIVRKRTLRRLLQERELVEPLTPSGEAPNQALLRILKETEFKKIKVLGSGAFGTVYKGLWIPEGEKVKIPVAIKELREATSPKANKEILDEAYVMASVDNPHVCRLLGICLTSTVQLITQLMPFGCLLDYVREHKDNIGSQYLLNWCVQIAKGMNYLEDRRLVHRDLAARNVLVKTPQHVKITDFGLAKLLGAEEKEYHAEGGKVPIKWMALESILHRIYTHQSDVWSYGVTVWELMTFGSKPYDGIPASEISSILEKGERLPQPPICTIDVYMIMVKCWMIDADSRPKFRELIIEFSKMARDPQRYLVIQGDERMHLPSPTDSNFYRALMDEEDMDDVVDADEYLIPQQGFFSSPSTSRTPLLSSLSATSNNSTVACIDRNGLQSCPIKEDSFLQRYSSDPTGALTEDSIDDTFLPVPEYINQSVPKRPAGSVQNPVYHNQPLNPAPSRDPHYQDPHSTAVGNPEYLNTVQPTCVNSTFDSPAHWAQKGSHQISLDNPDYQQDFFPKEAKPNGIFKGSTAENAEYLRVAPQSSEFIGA
Sequence of Ephrin type-A receptor 7 (Homo sapiens) (Q15375 28-998 limits assumed): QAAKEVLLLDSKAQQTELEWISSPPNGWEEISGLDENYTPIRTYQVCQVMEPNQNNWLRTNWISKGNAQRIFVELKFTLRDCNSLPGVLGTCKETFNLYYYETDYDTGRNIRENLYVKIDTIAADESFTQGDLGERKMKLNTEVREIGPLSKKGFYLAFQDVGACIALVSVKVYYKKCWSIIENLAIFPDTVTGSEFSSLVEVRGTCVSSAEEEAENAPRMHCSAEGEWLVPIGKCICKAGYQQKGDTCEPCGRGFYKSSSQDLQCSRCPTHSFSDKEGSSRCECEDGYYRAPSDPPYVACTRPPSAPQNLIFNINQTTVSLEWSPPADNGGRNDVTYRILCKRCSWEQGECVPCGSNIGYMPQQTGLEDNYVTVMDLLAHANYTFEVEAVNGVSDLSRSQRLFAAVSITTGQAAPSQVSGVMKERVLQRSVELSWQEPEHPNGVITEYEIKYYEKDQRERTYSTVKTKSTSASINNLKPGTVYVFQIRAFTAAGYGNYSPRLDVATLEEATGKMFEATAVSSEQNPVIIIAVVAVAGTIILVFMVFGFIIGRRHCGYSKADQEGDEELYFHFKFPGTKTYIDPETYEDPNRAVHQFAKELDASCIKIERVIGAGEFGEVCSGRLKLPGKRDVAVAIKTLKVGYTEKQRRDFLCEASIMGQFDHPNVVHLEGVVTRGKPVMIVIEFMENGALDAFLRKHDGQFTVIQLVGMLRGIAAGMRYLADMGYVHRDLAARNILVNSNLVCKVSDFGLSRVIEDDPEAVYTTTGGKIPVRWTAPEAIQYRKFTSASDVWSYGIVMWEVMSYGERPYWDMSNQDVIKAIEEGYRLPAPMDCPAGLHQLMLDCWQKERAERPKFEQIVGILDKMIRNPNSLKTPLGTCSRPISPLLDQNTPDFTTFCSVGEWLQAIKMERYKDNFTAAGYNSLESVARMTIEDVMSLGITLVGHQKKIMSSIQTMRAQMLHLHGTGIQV

Row | Structure (SMILES) | residual activity [1] [%] | residual activity [2] [%] | residual activity [3] [%] | residual activity [4] [%] | residual activity [5] [%] | residual activity [6] [%] | residual activity [7] [%] | residual activity [8] [%] | residual activity [9] [%] | residual activity [10] [%] | residual activity [11] [%] | residual activity [12] [%] | residual activity [13] [%] | residual activity [14] [%] | residual activity [15] [%] | residual activity [16] [%] | residual activity [17] [%] | residual activity [18] [%] | residual activity [19] [%] | residual activity [20] [%]
1 | O=C1NC(=O)/C(=C/c2ccc3c(c2)OC(F)(F)O3)S1 | 99 | 86 | 65 | 116 | 119 | 93 | 96 | 107 | 115 | 103 | 93 | 116 | 105 | 115 | 103 | 89 | 102 | 111 | 99 | 115
2 | O=C1NC(=O)/C(=C\c2ccc3nccnc3c2)S1 | 19 | 7 | -4 | 100 | 113 | 95 | 90 | 100 | 111 | 91 | 87 | 108 | 106 | 132 | 101 | 97 | 94 | 88 | 94 | 115
3 | CC(C)n1cnc2c(NCc3ccccc3)nc(NCCCO)nc21 | 134 | 99 | 89 | -1 | -2 | 99 | 91 | 102 | 112 | 101 | 101 | 109 | 104 | 96 | 84 | 84 | 78 | 97 | 94 | 93
